Measured values as given in PubChem BioAssay (EPA / NIEHS).
Inconclusive results are not listed. Calls of active or inactive are those of the source. Rule for the calls, unless noted: active = hit-call score of the fitted dose curve at least 0.9, where 1 is the maximum; inactive = score below 0.9.

Key:
[1] = ATG_DR4_LXR_CIS: Attagene CIS-FACTORIAL HepG2 Assay for human Liver X Receptor (LXR), DR4 submotif (AID 2282929); conditions: HepG2 Attagene DR4 cis-reporter, mRNA transcription; actives raise or lower the signal
Procedure, shortened: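 Total RNA from 24 h-treated, MRTU-transfected HepG2 cells underwent reverse transcription, PCR, fluorescent primer extension and restriction digestion before capillary electrophoresis. Both increases and decreases in reporter signal were fitted against DMSO.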

[2] = ATG_AP_1_CIS: Attagene CIS-FACTORIAL HepG2 Assay for human Activator Protein 1 (AP-1) (AID 2282931); conditions: HepG2 Attagene cis-factorial AP-1 reporter mRNA; actives raise or lower the signal
Procedure, shortened: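 HepG2, transient cis-reporter transfection; 24 h; readout RT-PCR/CE fluorescence; DMSO baseline, gain and loss fitted.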

[3] = ATG_Ets_CIS: Attagene CIS-FACTORIAL HepG2 Assay for human Erythroblast Transformation Specific (ETS) (AID 2282941); conditions: HepG2 ETS cis-reporter transcription, actives raise or lower the signal
Procedure, shortened: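 Multiplexed reporter transcript profiling: HepG2, 24 h treatment, total RNA to cDNA, PCR, 6-FAM labelling, HpaI cut, capillary electrophoresis. Gain- or loss-of-signal fitted against DMSO.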

[4] = biological target: Hypoxia-inducible factor 1-alpha (Homo sapiens) (UniProt Q16665); test: ATG_HIF1a_CIS: Attagene CIS-FACTORIAL HepG2 Assay for human Hypoxia Inducible Factor 1 (HIF1A) (AID 2282951); conditions: HepG2 Attagene cis-factorial HIF1a reporter transcription; actives raise or lower the signal
Chain of Hypoxia-inducible factor 1-alpha (Homo sapiens) (Q16665 whole entry, looked up): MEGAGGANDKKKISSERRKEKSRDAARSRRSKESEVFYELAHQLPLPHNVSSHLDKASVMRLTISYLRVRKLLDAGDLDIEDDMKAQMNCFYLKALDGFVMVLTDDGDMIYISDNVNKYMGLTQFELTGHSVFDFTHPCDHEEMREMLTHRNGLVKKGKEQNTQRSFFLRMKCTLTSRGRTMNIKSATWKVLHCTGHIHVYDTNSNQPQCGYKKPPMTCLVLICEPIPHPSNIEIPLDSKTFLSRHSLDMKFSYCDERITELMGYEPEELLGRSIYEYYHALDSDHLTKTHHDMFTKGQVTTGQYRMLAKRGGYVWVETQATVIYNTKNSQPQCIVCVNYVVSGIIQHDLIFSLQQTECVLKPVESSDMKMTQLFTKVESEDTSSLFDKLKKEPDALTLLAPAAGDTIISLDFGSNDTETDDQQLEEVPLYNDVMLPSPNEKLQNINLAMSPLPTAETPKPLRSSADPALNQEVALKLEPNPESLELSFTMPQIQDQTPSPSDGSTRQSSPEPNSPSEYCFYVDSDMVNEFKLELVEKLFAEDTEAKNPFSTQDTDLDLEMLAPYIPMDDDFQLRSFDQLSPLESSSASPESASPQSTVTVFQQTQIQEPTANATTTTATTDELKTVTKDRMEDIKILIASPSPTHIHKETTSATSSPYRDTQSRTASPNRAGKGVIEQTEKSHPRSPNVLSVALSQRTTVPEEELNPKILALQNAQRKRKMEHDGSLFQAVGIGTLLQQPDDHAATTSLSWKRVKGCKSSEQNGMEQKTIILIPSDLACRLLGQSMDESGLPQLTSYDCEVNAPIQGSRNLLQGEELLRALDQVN
Procedure, shortened: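 After 24 h chemical exposure of reporter-transfected HepG2 cells, reporter cDNA was PCR-amplified, labelled by 6-FAM primer extension (2 min 95 C, 20 s 68 C, 10 min 72 C), HpaI-cut (2 h, 37 C) and analysed by CE.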

[5] = biological target: Heat shock factor protein 1 (Homo sapiens) (UniProt Q00613); test: ATG_HSE_CIS: Attagene CIS-FACTORIAL HepG2 Assay for human Heat Shock Transcription Factor 1 (HSE) (AID 2282953); conditions: HepG2 HSE cis-reporter, Attagene RNA transcription; actives raise or lower the signal
Chain of Heat shock factor protein 1 (Homo sapiens) (Q00613 whole entry, looked up): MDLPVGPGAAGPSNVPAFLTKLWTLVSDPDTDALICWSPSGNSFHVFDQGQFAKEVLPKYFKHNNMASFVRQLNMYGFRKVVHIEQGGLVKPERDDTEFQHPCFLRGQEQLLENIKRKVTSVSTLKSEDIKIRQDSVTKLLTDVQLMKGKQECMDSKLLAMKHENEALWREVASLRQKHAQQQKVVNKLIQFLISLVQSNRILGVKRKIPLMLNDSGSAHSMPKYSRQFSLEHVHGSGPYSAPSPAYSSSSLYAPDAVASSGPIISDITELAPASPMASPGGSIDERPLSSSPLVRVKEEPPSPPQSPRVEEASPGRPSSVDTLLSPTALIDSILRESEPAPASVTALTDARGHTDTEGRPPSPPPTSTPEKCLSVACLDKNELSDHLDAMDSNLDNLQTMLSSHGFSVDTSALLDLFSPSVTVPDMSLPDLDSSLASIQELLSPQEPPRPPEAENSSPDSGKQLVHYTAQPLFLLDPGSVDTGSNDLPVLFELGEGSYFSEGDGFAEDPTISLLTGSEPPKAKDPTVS
Procedure, shortened: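 HepG2 cells transfected with cis-promoter reporter units sensing endogenous transcription factor activity; reporter mRNA quantified 24 h post-dose by RT-PCR and capillary electrophoresis of 6-FAM-labelled products. Bidirectional fitting against DMSO.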

[6] = biological target: Paired box protein Pax-6 (Homo sapiens) (UniProt P26367); test: ATG_Pax6_CIS: Attagene CIS-FACTORIAL HepG2 Assay for human Paired Box 6 (PAX6) (AID 2282956); conditions: HepG2 CIS-FACTORIAL PAX6 reporter transcription, RNA readout; actives raise or lower the signal
Chain of Paired box protein Pax-6 (Homo sapiens) (P26367 whole entry, looked up): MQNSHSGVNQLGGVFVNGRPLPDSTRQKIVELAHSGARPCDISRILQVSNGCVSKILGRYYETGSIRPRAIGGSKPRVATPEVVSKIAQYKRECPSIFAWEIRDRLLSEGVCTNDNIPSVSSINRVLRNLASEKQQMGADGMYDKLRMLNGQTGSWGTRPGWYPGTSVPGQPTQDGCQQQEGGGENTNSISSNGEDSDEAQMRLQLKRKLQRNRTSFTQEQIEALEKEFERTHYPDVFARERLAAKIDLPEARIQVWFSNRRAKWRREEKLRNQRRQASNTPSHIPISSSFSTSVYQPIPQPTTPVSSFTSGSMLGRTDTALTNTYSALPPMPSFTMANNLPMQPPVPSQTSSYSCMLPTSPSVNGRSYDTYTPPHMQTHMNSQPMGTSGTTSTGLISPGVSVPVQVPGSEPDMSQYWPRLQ
Procedure, shortened: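 Values derive from bidirectional curve fitting of reporter mRNA signal relative to DMSO. HepG2 cells bearing transfected cis-regulated MRTUs were exposed for 24 h; transcripts were read by RT-PCR and capillary electrophoresis.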

[7] = biological target: Signal transducer and activator of transcription 3 (Homo sapiens) (UniProt P40763); test: ATG_STAT3_CIS: Attagene CIS-FACTORIAL HepG2 Assay for human Signal Transducer and Activator of Transcription 3 (STAT3) (AID 2282963); conditions: HepG2, Attagene cis-factorial STAT3 reporter transcription; actives raise or lower the signal
Chain of Signal transducer and activator of transcription 3 (Homo sapiens) (P40763 whole entry, looked up, the tested form may be a part): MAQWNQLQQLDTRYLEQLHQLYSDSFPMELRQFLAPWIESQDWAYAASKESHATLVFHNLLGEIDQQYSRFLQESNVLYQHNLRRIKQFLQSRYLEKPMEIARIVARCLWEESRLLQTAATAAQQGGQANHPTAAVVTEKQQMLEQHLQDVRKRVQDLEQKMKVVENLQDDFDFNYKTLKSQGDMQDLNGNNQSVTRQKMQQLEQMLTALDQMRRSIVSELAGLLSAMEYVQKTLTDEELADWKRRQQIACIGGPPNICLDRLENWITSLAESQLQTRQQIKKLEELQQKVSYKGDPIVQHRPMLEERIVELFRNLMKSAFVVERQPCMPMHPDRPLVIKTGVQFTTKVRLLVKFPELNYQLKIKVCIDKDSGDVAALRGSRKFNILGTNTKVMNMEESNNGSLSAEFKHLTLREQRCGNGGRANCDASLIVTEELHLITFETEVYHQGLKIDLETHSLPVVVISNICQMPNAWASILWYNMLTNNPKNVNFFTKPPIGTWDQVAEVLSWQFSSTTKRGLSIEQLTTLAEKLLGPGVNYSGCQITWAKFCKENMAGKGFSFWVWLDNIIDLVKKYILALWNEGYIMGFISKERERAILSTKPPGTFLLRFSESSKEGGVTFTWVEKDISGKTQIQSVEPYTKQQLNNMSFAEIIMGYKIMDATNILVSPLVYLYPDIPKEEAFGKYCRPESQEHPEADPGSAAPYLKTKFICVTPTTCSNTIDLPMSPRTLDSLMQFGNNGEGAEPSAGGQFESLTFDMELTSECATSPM
Procedure, shortened: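 Readout: fluorescent reporter mRNA fragments resolved by capillary electrophoresis. Setup: HepG2 transfected with MRTUs reporting endogenous transcription-factor activity, dosed 24 h. Gain or loss of signal fitted bidirectionally against DMSO control.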

[8] = ATG_TA_CIS: Attagene CIS-FACTORIAL HepG2 Assay for human TA Basal Promoter (AID 2282964); conditions: HepG2 Attagene CIS-factorial TA basal promoter reporter; actives raise or lower the signal
Procedure, shortened: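 HepG2 cells transiently transfected with multiple reporter units under cis promoter elements, reporting endogenous transcription factor activity; this endpoint tracks the TA basal promoter as background control. Reporter mRNA after 24 h dosing measured by RT-PCR/capillary electrophoresis; bidirectional fits versus DMSO.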

[9] = ATG_TCF_b_cat_CIS: Attagene CIS-FACTORIAL HepG2 Assay for human T-Cell-Factor with beta-catenin (TCF/b-cat) (AID 2282965); conditions: HepG2 TCF/beta-catenin cis-reporter transcription, actives raise or lower the signal
Procedure, shortened: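 HepG2, transient MRTU transfection, cis-element-driven reporters (endogenous TFs). 24 h compound exposure. Readout: reporter mRNA by RT-PCR + 6-FAM primer extension, HpaI digest, capillary electrophoresis. Gain/loss fit vs DMSO baseline.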

[10] = ATG_TAL_CIS: Attagene CIS-FACTORIAL HepG2 Assay for human TAL Basal Promoter (AID 2282966); conditions: HepG2 Attagene cis-factorial TAL promoter reporter; actives raise or lower the signal;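 note: background control endpoint measuring basal TAL promoter reporter mRNA not a specific factor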
Procedure, shortened: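 Human hepatoma HepG2 cells, transfected with promoter-regulated reporter units, were treated 24 h. Reporter transcript levels, measured through RT-PCR and capillary electrophoresis, were fitted for gain or loss relative to DMSO.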

[11] = biological target: X-box-binding protein 1 (Homo sapiens) (UniProt P17861); test: ATG_Xbp1_CIS: Attagene CIS-FACTORIAL HepG2 Assay for human X-box Binding Protein 1 (XBP1) (AID 2282972); conditions: HepG2 XBP1 cis-element reporter, Attagene multiplex; actives raise or lower the signal
Chain of X-box-binding protein 1 (Homo sapiens) (P17861 whole entry, looked up): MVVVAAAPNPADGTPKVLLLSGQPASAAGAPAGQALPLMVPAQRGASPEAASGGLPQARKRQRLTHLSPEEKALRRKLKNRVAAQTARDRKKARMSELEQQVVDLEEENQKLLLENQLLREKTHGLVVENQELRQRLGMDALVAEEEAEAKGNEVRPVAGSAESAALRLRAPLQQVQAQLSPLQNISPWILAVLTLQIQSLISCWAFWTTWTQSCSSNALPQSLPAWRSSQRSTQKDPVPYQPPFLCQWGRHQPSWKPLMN
Procedure, shortened: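 Human hepatoma HepG2, cis-element reporter system, 24 h treatment; mRNA quantified by RT-PCR/CE fluorescence; fit relative to DMSO.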

[12] = biological target: Transcriptional activator Myb (Homo sapiens) (UniProt P10242); test: ATG_Myb_CIS: Attagene CIS-FACTORIAL HepG2 Assay for human Myeloblastosis (Myb) Proto-Oncogene Transcription Factor (AID 2282986); conditions: HepG2 Attagene CIS-FACTORIAL Myb reporter transcription; actives raise or lower the signal
Chain of Transcriptional activator Myb (Homo sapiens) (P10242 whole entry, looked up): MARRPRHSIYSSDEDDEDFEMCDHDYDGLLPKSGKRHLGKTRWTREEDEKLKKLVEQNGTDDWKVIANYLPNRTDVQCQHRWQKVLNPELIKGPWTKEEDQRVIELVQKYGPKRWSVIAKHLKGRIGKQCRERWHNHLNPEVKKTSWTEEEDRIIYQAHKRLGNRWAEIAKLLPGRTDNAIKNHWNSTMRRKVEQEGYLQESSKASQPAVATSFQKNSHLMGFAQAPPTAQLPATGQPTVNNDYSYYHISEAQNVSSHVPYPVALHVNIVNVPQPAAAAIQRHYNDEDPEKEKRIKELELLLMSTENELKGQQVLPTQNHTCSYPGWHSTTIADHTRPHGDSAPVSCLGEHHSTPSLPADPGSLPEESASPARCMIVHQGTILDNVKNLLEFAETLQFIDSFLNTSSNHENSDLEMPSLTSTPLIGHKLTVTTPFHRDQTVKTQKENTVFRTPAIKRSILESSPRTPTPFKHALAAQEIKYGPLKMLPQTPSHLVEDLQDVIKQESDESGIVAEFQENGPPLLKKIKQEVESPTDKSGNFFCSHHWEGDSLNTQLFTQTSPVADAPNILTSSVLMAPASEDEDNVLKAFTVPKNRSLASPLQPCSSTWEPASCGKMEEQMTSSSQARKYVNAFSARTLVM
Procedure, shortened: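 After 24 h of compound dosing, total RNA from transfected HepG2 cells is reverse-transcribed and the reporter sequences amplified, labeled and separated by capillary electrophoresis. Values come from bidirectional fitting against DMSO.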

[13] = ATG_NFI_CIS: Attagene CIS-FACTORIAL HepG2 Assay for human Nuclear Factor I (NFI) (AID 2282989); conditions: HepG2 cis-regulatory reporter, NFI response element transcription; actives raise or lower the signal
Procedure, shortened: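 Endogenous TF activity in HepG2 cells transiently transfected with cis-element-driven multiplexed reporter units, read 24 h after dosing. Reporter mRNA quantified by RT-PCR, 6-FAM labelling, HpaI digestion and capillary electrophoresis; bidirectional fit versus DMSO.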

[14] = biological target: Myc proto-oncogene protein (Homo sapiens) (UniProt P01106); test: ATG_Myc_CIS: Attagene CIS-FACTORIAL HepG2 Assay for human Myelocytomatosis (Myc) Proto-Oncogene Transcription Factor (AID 2282990); conditions: HepG2, Attagene cis-reporter transcription factor activity; actives raise or lower the signal
Chain of Myc proto-oncogene protein (Homo sapiens) (P01106 whole entry, looked up, the tested form may be a part): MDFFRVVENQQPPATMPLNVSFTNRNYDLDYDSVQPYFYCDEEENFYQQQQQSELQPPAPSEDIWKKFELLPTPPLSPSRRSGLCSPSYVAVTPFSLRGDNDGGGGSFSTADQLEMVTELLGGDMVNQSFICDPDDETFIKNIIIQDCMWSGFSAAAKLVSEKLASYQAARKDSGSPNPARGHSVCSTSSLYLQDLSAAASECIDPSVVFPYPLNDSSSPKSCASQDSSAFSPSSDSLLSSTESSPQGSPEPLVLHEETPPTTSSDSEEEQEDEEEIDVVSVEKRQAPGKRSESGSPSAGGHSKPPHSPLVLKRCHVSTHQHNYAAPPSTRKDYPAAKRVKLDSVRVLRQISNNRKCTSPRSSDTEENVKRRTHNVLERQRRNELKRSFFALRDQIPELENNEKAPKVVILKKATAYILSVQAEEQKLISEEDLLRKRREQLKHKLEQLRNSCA
Procedure, shortened: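 Read-out: fluorescent reporter mRNA fragments resolved by capillary electrophoresis after RT-PCR. Human HepG2 liver cells carried transfected cis-element reporter units and were dosed for 24 h. Gain or loss of signal fitted relative to DMSO baseline.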

[15] = ATG_Oct_MLP_CIS: Attagene CIS-FACTORIAL HepG2 Assay for human Octamer-Binding Transcription Factor (Oct) (AID 2282993); conditions: HepG2 Attagene cis-factorial Oct reporter, mRNA; actives raise or lower the signal
Procedure, shortened: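 HepG2 cells transiently transfected with cis-element-driven reporter transcription units (endogenous TF activity); 24 h compound exposure. Reporter mRNA quantified by RT-PCR, 6-FAM labelling, HpaI digestion and capillary electrophoresis; bidirectional fit versus DMSO baseline.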

[16] = biological target: Nuclear receptor subfamily 1 group I member 2 (Homo sapiens) (UniProt O75469); test: ATG_PXR_TRANS: Attagene TRANS-FACTORIAL HepG2 Assay for human Pregnane X Receptor (PXR) (AID 2283008; active = hit-call score of the fitted dose curve at least 0.9, where 1 is the maximum)
Chain of Nuclear receptor subfamily 1 group I member 2 (Homo sapiens) (O75469 whole entry, looked up, the tested form may be a part): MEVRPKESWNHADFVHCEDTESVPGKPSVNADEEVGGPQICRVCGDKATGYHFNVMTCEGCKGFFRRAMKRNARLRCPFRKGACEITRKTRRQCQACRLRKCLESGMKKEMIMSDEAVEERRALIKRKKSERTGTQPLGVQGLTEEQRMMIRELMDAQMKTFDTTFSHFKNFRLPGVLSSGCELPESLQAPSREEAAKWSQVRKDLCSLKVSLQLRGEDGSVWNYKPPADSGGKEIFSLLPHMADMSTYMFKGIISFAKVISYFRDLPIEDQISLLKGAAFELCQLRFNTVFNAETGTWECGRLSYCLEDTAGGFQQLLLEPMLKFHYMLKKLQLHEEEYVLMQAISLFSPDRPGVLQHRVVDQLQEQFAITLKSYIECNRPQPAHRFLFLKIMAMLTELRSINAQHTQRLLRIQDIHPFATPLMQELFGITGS
Procedure, shortened: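 Transient HepG2 transfectants carrying multiplexed reporter transcription units; PXR activity read through a Gal4 chimera. 24 h exposure. RT-PCR/CE fluorescence; upward curve fit referenced to DMSO.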

[17] = ATG_XTT_Cytotoxicity: Cytotoxicity Assessment in the Attagene TRANS-FACTORIAL HepG2 Assay (AID 2283584; active = hit-call score of the fitted dose curve at least 0.9, where 1 is the maximum)
Procedure, shortened: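 24 h chemical exposure of reporter-transfected HepG2; XTT signal loss vs DMSO indicates cytotoxicity.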

[18] = ATG_NRF2_ARE_CIS: Attagene CIS-FACTORIAL HepG2 Assay for human Nuclear Factor Erythroid 2 Related Factor 2 (NFR2) response to Antioxidant Response Elements (ARE) (AID 2282992); conditions: HepG2 Attagene ARE/NRF2 reporter, transcription factor activity; actives raise or lower the signal;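 for AC50: reporter mRNA level measured by RT-PCR and capillary electrophoresis fluorescence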
Procedure, shortened: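 Fluorescence intensity of reporter-specific cDNA fragments, separated by capillary electrophoresis, reflects mRNA induction in transfected HepG2 cells at 24 h. Activity is fitted bidirectionally, DMSO serving as baseline.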

[19] = biological target: Cellular tumor antigen p53 (Homo sapiens) (UniProt P04637); test: ATG_p53_CIS: Attagene CIS-FACTORIAL HepG2 Assay for human p53 Transcription Factor (AID 2282994); conditions: HepG2 p53 cis-element reporter, Attagene mRNA; actives raise or lower the signal
Chain of Cellular tumor antigen p53 (Homo sapiens) (P04637 whole entry, looked up): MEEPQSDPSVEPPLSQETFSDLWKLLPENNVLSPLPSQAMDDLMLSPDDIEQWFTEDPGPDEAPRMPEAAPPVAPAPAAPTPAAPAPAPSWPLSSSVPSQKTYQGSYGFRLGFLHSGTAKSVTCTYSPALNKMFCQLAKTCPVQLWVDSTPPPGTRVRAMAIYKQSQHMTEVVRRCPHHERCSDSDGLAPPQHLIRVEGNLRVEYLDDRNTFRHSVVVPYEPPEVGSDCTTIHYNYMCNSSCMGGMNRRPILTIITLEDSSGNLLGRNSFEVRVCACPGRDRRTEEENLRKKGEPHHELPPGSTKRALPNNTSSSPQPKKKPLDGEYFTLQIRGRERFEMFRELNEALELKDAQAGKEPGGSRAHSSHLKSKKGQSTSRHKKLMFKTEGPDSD
Procedure, shortened: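 Transiently transfected HepG2 (multiple cis reporter transcription units); exposure 24 h; reporter RNA via RT-PCR, 6-FAM extension, 2 h HpaI digest at 37 C, CE detection; DMSO baseline.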

[20] = ATG_CRE_CIS: Attagene CIS-FACTORIAL HepG2 Assay for human cAMP Responsive Element (CRE) binding protein 3 (AID 2282926); conditions: HepG2 CRE cis-reporter, Attagene multiplexed mRNA; actives raise or lower the signal
Procedure, shortened: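 Liver-derived HepG2, transfected with a CRE-containing reporter panel, exposed 24 h; transcript levels sized and quantified by capillary electrophoresis of labelled amplicons; signal changes either way referenced to vehicle.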

## O=C(OCc1ccccc1)c1ccccc1
[1]
  outcome: inactive
[2]
  outcome: inactive
[3]
  outcome: inactive
[4]
  AC50: 175 µM (active)
[5]
  outcome: inactive
[6]
  outcome: inactive
[7]
  outcome: inactive
[8]
  outcome: inactive
[9]
  outcome: inactive
[10]
  outcome: inactive
[11]
  outcome: inactive
[12]
  outcome: inactive
[13]
  outcome: inactive
[14]
  outcome: inactive
[15]
  outcome: inactive
[16]
  outcome: inactive
[17]
  outcome: inactive

## CCCCCCCCCCC1CO1 (configuration not stated)
[1]
  outcome: inactive
[2]
  AC50: 164 µM (active)
[4]
  outcome: inactive
[5]
  outcome: inactive
[6]
  outcome: inactive
[7]
  outcome: inactive
[8]
  AC50: 153 µM (active)
[9]
  outcome: inactive
[10]
  outcome: inactive
[11]
  outcome: inactive
[12]
  outcome: inactive
[13]
  outcome: inactive
[14]
  outcome: inactive
[18]
  AC50: 128 µM (active)
[15]
  outcome: inactive
[19]
  outcome: inactive
[16]
  outcome: inactive
[17]
  outcome: inactive

## COC(=O)c1ccccc1
[1]
  outcome: inactive
[3]
  outcome: inactive
[4]
  outcome: inactive
[5]
  outcome: inactive
[6]
  outcome: inactive
[7]
  outcome: inactive
[8]
  outcome: inactive
[9]
  outcome: inactive
[10]
  outcome: inactive
[11]
  outcome: inactive
[12]
  outcome: inactive
[13]
  outcome: inactive
[14]
  outcome: inactive
[18]
  outcome: inactive
[15]
  outcome: inactive
[19]
  outcome: inactive
[16]
  outcome: inactive
[17]
  outcome: inactive

## Cc1ccnc(N)c1
[20]
  outcome: inactive
[1]
  outcome: inactive
[3]
  outcome: inactive
[4]
  AC50: 76.7 µM (active)
[5]
  outcome: inactive
[6]
  outcome: inactive
[7]
  outcome: inactive
[8]
  outcome: inactive
[9]
  outcome: inactive
[10]
  outcome: inactive
[11]
  outcome: inactive
[12]
  outcome: inactive
[13]
  outcome: inactive
[14]
  outcome: inactive
[15]
  outcome: inactive
[19]
  outcome: inactive
[16]
  outcome: inactive
[17]
  outcome: inactive

## C/C=C(\C)C(=O)OCC/C=C\CC
[20]
  outcome: inactive
[1]
  outcome: inactive
[3]
  outcome: inactive
[4]
  outcome: inactive
[5]
  outcome: inactive
[6]
  outcome: inactive
[7]
  outcome: inactive
[8]
  outcome: inactive
[9]
  outcome: inactive
[10]
  outcome: inactive
[11]
  outcome: inactive
[12]
  outcome: inactive
[13]
  outcome: inactive
[14]
  outcome: inactive
[18]
  outcome: inactive
[15]
  outcome: inactive
[19]
  outcome: inactive
[16]
  outcome: inactive

## COc1ccccc1OCC(O)CO (configuration not stated)
[1]
  outcome: inactive
[2]
  outcome: inactive
[3]
  outcome: inactive
[7]
  outcome: inactive
[8]
  outcome: inactive
[9]
  outcome: inactive
[10]
  outcome: inactive
[11]
  outcome: inactive
[12]
  outcome: inactive
[13]
  outcome: inactive
[14]
  outcome: inactive
[18]
  outcome: inactive
[15]
  outcome: inactive
[19]
  outcome: inactive
[16]
  outcome: inactive
[17]
  outcome: inactive

## C=C(C)C(=O)OCC1CCCO1 (configuration not stated)
[1]
  outcome: inactive
[2]
  outcome: inactive
[3]
  outcome: inactive
[4]
  outcome: inactive
[5]
  outcome: inactive
[6]
  outcome: inactive
[7]
  outcome: inactive
[8]
  outcome: inactive
[9]
  outcome: inactive
[10]
  outcome: inactive
[11]
  outcome: inactive
[12]
  outcome: inactive
[13]
  outcome: inactive
[14]
  outcome: inactive
[15]
  outcome: inactive
[19]
  outcome: inactive
[16]
  outcome: inactive
